The campaign covered roughly 410,000 compounds. About 5,000 (1.2%) were called active. Inconclusive results (about 13%) are left out. Calls follow the shape of the dose curve; as a rule, active = well fitted inhibition curve with a large enough effect; inconclusive = small, poorly fitted or top-dose-only effect; inactive = no such curve, though single readings can be large or run the other way. The entries come from a sample that favours actives as a whole.
Assay: qHTS for Inhibitors of TGF-b; also: nearly all actives have a fitted effect of over 65% in size
Details: HepG2 CAGA-GFP TGF-b/SMAD3 reporter, GFP fluorescence, 18 h, TGF-beta stimulated, 500 pg/mL final; series mostly up to 46.1 µM; activity, negative = inhibition: at the top concentration
In short: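 GFP signal (ex488/em500-530) from TGF-beta-stimulated HEPG2 CAGA-GFP cells, 500 pg/mL final, 18 h at 37 degrees C in DMEM plus 1% FBS, normalized to unstimulated and DMSO-stimulated controls.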
% is scaled to controls: 0 for no effect and ±100 for the full control effect; potency is read from the fitted curve at half-maximal effect.

Compound | activity, negative = inhibition | Potency
O=S(=O)(c1cccc(C(F)(F)F)c1)N1CCN(c2nc(-c3cccs3)nc3ccccc23)CC1 | 1.02% (inactive) | –
O=C(NNc1ccccc1Cl)C(O)(c1cccc(C(F)(F)F)c1)c1cccc(C(F)(F)F)c1 | – | 15.8 µM (active)
CC(C)(C)SCCNC(=O)c1cccc([N+](=O)[O-])c1 | 9.19% (inactive) | –
CCCCCCC1(C)NC(c2ccc3c(c2)OCO3)=CC(c2ccccc2O)N1 (centres undefined) | -2.64% (inactive) | –
CCOC(=O)c1c(S(=O)(=O)Nc2cccc(Cl)c2)c(C)n(C)c1C | -1.47% (inactive) | –
CCn1c(=O)c2cc(C(=O)Nc3cccc(C(C)=O)c3)sc2c2ccccc21 | 36.2% (inactive) | –
COc1ccc(CCNC(=O)c2ccc(CSCc3ccc(C)cc3)o2)cc1OC | -16.2% (inactive) | –
CCOC(=O)c1c(S(=O)(=O)N2CCCC(C(=O)NCc3cccc(C)c3)C2)c(C)n(C)c1C (centres undefined) | -37.3% (inactive) | –
CC(=O)c1ccc(NC(=O)CSc2c(C(C)C)cnc3c2c(=O)n(C)c(=O)n3C)cc1 | -24.6% (inactive) | –
CCn1c2ccccc2c2cc(NC(=O)COc3ccc(C)cc3C)ccc21 | -20.9% (inactive) | –
Cn1c(NCc2cccnc2)nc2cc(-c3ccc(F)cc3)sc2c1=O | 17.1% (inactive) | –
CN(N=O)c1ccc(C=C2c3ccccc3-c3ccccc32)cc1 | 15.6% (inactive) | –
N/C(=N\S(=O)(=O)c1cc(C(F)(F)F)cc(C(F)(F)F)c1)c1cccs1 | – | 12.6 µM (active)
N#Cc1ccc[n+](CC(=O)c2ccc(O)c(O)c2)c1 | 18.3% (inactive) | –
O=C(O)C1CCN(c2ccc([N+](=O)[O-])cc2[N+](=O)[O-])CC1 | 34.7% (inactive) | –
Cc1ccc(C)c(NC(CC(=O)c2ccccc2)C(=O)OCC(=O)c2cccs2)c1 (centres undefined) | -23.2% (inactive) | –
O=C1CC(c2ccccc2)CC2=C1C(c1ccco1)n1nc(C(F)(F)F)nc1N2 (centres undefined) | -19% (inactive) | –
CCOC(=O)c1c(C)[nH]c(CCC(=O)Nc2ccc(OC)c(OC)c2)c1C | -4.89% (inactive) | –
Cc1ccc(-c2nc(=N)sn2Cc2ccccc2)cc1 | 4.17% (inactive) | –
CCOC(=O)c1ccccc1NC(=O)c1nn(-c2ccc(OC)c(Cl)c2)c(=O)c2c1c1ccccc1n2C | -24.8% (inactive) | –
O=C(COC(=O)C1CCCO1)Nc1nc(-c2ccc(F)cc2)cs1 (centres undefined) | -6.26% (inactive) | –
CCn1cc(C(=O)NCCc2ccccc2)c(=O)c2cc(S(=O)(=O)N3CCCCCC3)ccc21 | -16.6% (inactive) | –
O=C1c2ccccc2C(=O)N1c1ccc(S(=O)(=O)N2CCOCC2)c2ccccc12 | 3.68% (inactive) | –
CN1CCN(C2(CNC(=O)COc3ccc(C(C)(C)C)cc3)CCCCC2)CC1 | -29.2% (inactive) | –
Cc1ccc(CN2CC(N3CCC(Cc4ccccc4)CC3)CS2(=O)=O)cc1 (centres undefined) | – | 14.1 µM (active)

Compound | activity, negative = inhibition | Potency
CCCOc1ccc(-c2cccc(NS(=O)(=O)c3ccccc3)c2)nn1 | – | 10 µM (active)
CCOc1c(Nc2cccc(Cl)c2)c(=O)c1=O | 0.843% (inactive) | –
O=C(Nc1ccc(Cl)cn1)c1ccccc1-c1ccccc1 | -1.56% (inactive) | –
C[C@H]1CN(c2ccc(Br)cc2)C(=O)[C@@H]1CC(=O)Nc1ccc(Br)cc1 | 14.4% (inactive) | –
O=[N+]([O-])c1ccc(C=Nc2ccc(Cl)cc2Cl)s1 | – | 10 µM (active)
COc1ccc(S(=O)(=O)NCCCCOc2ccc(Cl)cc2)cc1 | – | 12.6 µM (active)
CCOC(=O)c1ccc(NC(=O)CNC(=O)c2ccco2)cc1 | 1.66% (inactive) | –
COC(=O)c1cc(Oc2ccc(S(=O)(=O)N3CCOCC3)cc2[N+](=O)[O-])cc(C(=O)OC)c1 | -15.1% (inactive) | –
Cc1cccc2sc(N(CCCN(C)C)C(=O)CCS(=O)(=O)c3ccccc3)nc12 | – | 3.16 µM (active)
COc1ccc(OC)c(NC(=O)C2CCN(S(=O)(=O)c3ccc(C)cc3)CC2)c1 | -3.47% (inactive) | –
CCn1c(CNC(=O)C23CC4CC(CC(C4)C2)C3)nnc1SCC(=O)Nc1ccc(OC)cc1 | -22.1% (inactive) | –
CN(C)C(=O)c1cccc(-c2cnc3c(NC=O)cc(-c4ccc(C(=O)N5CCOCC5)cc4)cn23)c1 | -1.01% (inactive) | –
Cc1ccc(C)c(S(=O)(=O)n2nc(C)c(S(=O)(=O)N3CCC(C)CC3)c2C)c1 | 1.69% (inactive) | –
Cc1ccc(-n2c(SCC(=O)c3ccccc3)nc3c([nH]c4ccccc43)c2=O)cc1 | 7.46% (inactive) | –
C[N+]1(CC(=O)c2cccs2)CCOCC1 | 13.9% (inactive) | –
Cc1ccc(-n2c3nc(=O)[nH]c(=O)c-3cc3c(Cl)cccc32)cc1 | 8.21% (inactive) | –
Cc1cc(Nc2cccc(C(F)(F)F)c2)nc2ccc(NC(=O)c3ccc(=O)[nH]c3)cc12 | -3.23% (inactive) | –
Cc1c(C=O)c2ccccc2n1CCOc1ccccc1 | -28.7% (inactive) | –
OC[C@@H]1O[C@H](n2cnc3c(SCc4ccccc4)ncnc32)[C@H](O)[C@H]1O | -27.6% (inactive) | –
C[C@]12c3[nH]c4ccc(Cl)cc4c3CCN1C(=O)[C@@H](CC(=O)NCCCn1ccnc1)C[C@@H]2C(=O)N1CCOCC1 | -17.1% (inactive) | –
Cc1nc(SCC(=O)Nc2ccc(C(=O)O)cc2)n[nH]1 | -24.3% (inactive) | –
COc1ccccc1C1C(C(=O)N2CCCCC2)=C(C)Nc2nc3ccccc3n21 (centres undefined) | -3.85% (inactive) | –
CCN1CCc2nc3sc(C(=O)Nc4ccccc4OC(F)(F)F)c(N)c3cc2C1 | 44.2% (inactive) | –
COc1c(Cl)cc(C(=O)N(Cc2ccccc2F)C2CCS(=O)(=O)C2)cc1Cl (centres undefined) | -28.9% (inactive) | –
CCOc1ccc(CCNC(=O)Cn2nc(CC)n3c(cc4sc(CC)cc43)c2=O)cc1OCC | -29.1% (inactive) | –

Compound | activity, negative = inhibition | Potency
Cc1ccc(CCNC(=O)Cn2c(-c3cccs3)cc3cc(F)ccc32)cc1 | -3.68% (inactive) | –
CCOc1ccc2nc(N(CCCN(C)C)C(=O)c3ccc(C(=O)c4ccccc4)cc3)sc2c1 | – | 22.4 µM (active)
CC(=O)c1ccc2c(c1)c1ccccc1n2CC(C)C | – | 7.08 µM (active)
C#CCOc1ccc(C2CC(=O)Nc3c2c(C)nn3-c2nc(C)cc(C)n2)cc1 (centres undefined) | -1.64% (inactive) | –
O=C(Nc1ccc([N+](=O)[O-])cc1)c1cnn2c1NC(=C1CC1)C=C2C(F)F | 5.24% (inactive) | –
Cc1nc2c(OCC(=O)C(C)(C)C)cccn2c1N(C)Cc1cccs1 | -8.85% (inactive) | –
Cc1ccccc1-c1n[nH]c(=S)n1/N=C/c1ccc(-c2ccccc2Br)o1 | 1.01% (inactive) | –
CC(C)CNc1ncnc2c1nnn2C | -15.1% (inactive) | –
COc1ccc(N2CCN(CCNC(=O)c3nnc(Cc4c(F)cccc4Cl)o3)CC2)cc1 | 0% (inactive) | –
Cc1ccc2nc(-c3ccc(O)cc3)c(Nc3ccc4c(c3)OCO4)n2c1 | -25.9% (inactive) | –
Cc1nn(CC(=O)NCCc2ccccc2)c(=O)c2c1sc1ccccc12 | -17.8% (inactive) | –
COc1cccc(N2CC(NC(=O)/C=C\c3ccccc3)CC2=O)c1 (centres undefined) | -8.37% (inactive) | –
CC1CCN(c2nc3ccc(C(=O)N4CCN(c5ccccc5)CC4)cc3s2)CC1 | -18.9% (inactive) | –
CCOC(=O)c1c(S(=O)(=O)NCC(=O)Nc2ccc(C)cc2)c(C)n(C)c1C | 0.889% (inactive) | –
COC(=O)c1c(NC(=O)CCCOc2ccccc2)sc2c1CCC(C)C2 (centres undefined) | 14.7% (inactive) | –
Cc1noc(C)c1COc1ccc(C(=O)NCCOc2ccccc2)cc1 | -6.19% (inactive) | –
Cn1nnc2c(N3CCN(c4ccccc4)CC3)ncnc21 | 58.9% (inactive) | –
CCn1c2ccccc2c2cc(CC(N)=O)ccc21 | 10.2% (inactive) | –
CCCNC(=O)c1ccc(Cn2c(SCC(N)=O)nc3ccccc3c2=O)cc1 | 6.6% (inactive) | –
CCCNC(=O)C1CCN(c2nc3ccc(C)cc3[nH]2)CC1 | -3.16% (inactive) | –
O=C(Nc1ccccc1F)C(c1ccccc1)N1Cc2ccccc2C1=O (centres undefined) | -8.24% (inactive) | –
O=C(CCc1ccc(O)cc1)NN=Cc1cc(Br)ccc1O | -15.4% (inactive) | –
O=S(=O)(c1ccc(C2CCCCC2)cc1)N1CCN(c2ccc(Cl)c(Cl)c2)CC1 | 4.43% (inactive) | –
CCOc1c2ccc(C(=O)NCc3ccc4c(c3)OCO4)cc2nn1C | -8.29% (inactive) | –
CCOc1ccc(CNC(=O)c2ccc(CS(=O)c3ccccc3)o2)cc1 (centres undefined) | -1.57% (inactive) | –

Compound | activity, negative = inhibition | Potency
Cc1cccc(N2CCN(C3=C(c4ccccc4)C(=O)c4ccccc43)CC2)c1C | 17% (inactive) | –
CCOC(=O)c1c(C)[nH]c(C)c1S(=O)(=O)NCC(=O)NCc1cccc(C)c1 | -14.9% (inactive) | –
S=C(NCc1ccc(Cl)cc1)NC12CC3CC(CC(C3)C1)C2 | – | 11.2 µM (active)
CCOc1ccc(N(CC)S(=O)(=O)N2CCCC(C(=O)NCc3ccc(Cl)cc3)C2)cc1 (centres undefined) | – | 17.8 µM (active)
CN1c2ccc(C=O)c3c(C=O)ccc(c23)N(C)C1(C)C | – | 20 µM (active)
CCOC(=O)C1=C(c2ccccc2)Nc2ncnn2C1c1ccc(Cl)cc1 (centres undefined) | 9.18% (inactive) | –
CN1CCN(c2oc(-c3ccc(COc4ccc(Cl)cc4)o3)nc2C#N)CC1 | -13.8% (inactive) | –
Brc1ccc(C2=CC(c3ccco3)n3ncnc3N2)cc1 (centres undefined) | 64.9% (inactive) | –
COc1cc(C(=O)CCc2ccc3c(c2)OCO3)cc(OC)c1OC | 5.53% (inactive) | –
Cc1nnc(SCc2cc(=O)c3cc(F)ccc3[nH]2)n1C | -0.0891% (inactive) | –
O=Cc1cn(CCOc2ccc(F)cc2)c2ccccc12 | – | 3.98 µM (active)
O=S(=O)(c1ccccc1)N1CCc2ccccc21 | -0.156% (inactive) | –
CCNS(=O)(=O)c1ccc(NC(=O)Nc2cccc(C(F)(F)F)c2)cc1 | – | 12.6 µM (active)
CC1CC(C)CN(c2oc(-c3ccc(OCc4ccc(Cl)cc4)cc3)nc2C#N)C1 (centres undefined) | -2.03% (inactive) | –
COc1ccccc1CSc1ncc(-c2ccc([N+](=O)[O-])cc2)[nH]1 | – | 12.6 µM (active)
COc1ccc(OCCNS(=O)(=O)Cc2ccccc2)cc1 | -7.8% (inactive) | –
CCC(C)NC(=O)Cn1c(=O)n(-c2ccc(Cl)cc2)c(=O)c2c3c(sc21)CCCC3 (centres undefined) | -12.6% (inactive) | –
O=c1[nH]c(CCl)nc2cc(-c3ccc(Cl)cc3)sc12 | – | 5.01 µM (active)
Cc1cccc(C)c1NC(=O)CN1CCN(c2ccc(F)cc2)CC1 | -22.8% (inactive) | –
COC(=O)c1ccc(-c2nc3cc(NC(C)=O)ccc3o2)cc1 | 1.43% (inactive) | –
COc1ccc(N(Cc2ccc(N(C)C)cc2)C(=O)c2ccc(S(C)(=O)=O)cc2)cc1 | 5.12% (inactive) | –
CC1=C(C(=O)N(C)C)CC(CC(=O)NCCc2ccccn2)C(=O)N1CCC1=CCCCC1 (centres undefined) | 8.09% (inactive) | –
COc1ccc(-c2cc(NC=O)c3ncc(-c4cccc(C(=O)N(C)C)c4)n3c2)c(OC)c1 | 4.36% (inactive) | –
CC(=O)c1ccc(N2CCN(C3C(=O)c4ccccc4N3C(C)=O)CC2)cc1 (centres undefined) | 0% (inactive) | –
